Screen size: about 5,500 compounds; about 2,000 (36%) were called active. Another 18% or so got no clear call; they are omitted. The list shows a part of the results. Values without a mark were called inactive. Cut-off read from the data, not from the text of the source: active = normalized growth mostly below about 0.91 (no sharp cut-off); inconclusive = no clear call, values can overlap the other calls; inactive = mostly above about 0.92.
Assay: chemical genetic growth profiling, strain panel (AID 1159580);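 note: tested at 20 µM; growth read once vehicle control cultures reached saturation at 30 °C; 1 = growth at the plate median or of vehicle wells; lower values mean less growth of the strain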
Settings: S. cerevisiae deletion strains, growth OD
[1] = locus YDL101C, strain DUN1, stronger effect = lower value
[2] = locus YHR030C, strain SLT2, stronger effect = lower value

Which results are given for Cc1nc(-c2nnc(Sc3ccc(C(F)(F)F)cc3[N+](=O)[O-])n2C)cs1?
normalized growth (locus YAL013W, strain DEP1, stronger effect = lower value): 1.01; normalized growth (locus YBR229C, strain ROT2, stronger effect = lower value): 1.01; normalized growth (locus YCL061C, strain MRC1, stronger effect = lower value): 0.995; normalized growth [1]: 1; normalized growth (locus YDR150W, strain NUM1, stronger effect = lower value): 0.993; normalized growth (locus YEL061C, strain CIN8, stronger effect = lower value): 0.998; normalized growth (locus YGR078C, strain PAC10, stronger effect = lower value): 1.01; normalized growth [2]: 0.965; normalized growth (locus YHR087W, strain rtc3, stronger effect = lower value): 1.02; normalized growth (locus YJR043C, strain POL32, stronger effect = lower value): 1.01; normalized growth (locus YJR075W, strain HOC1, stronger effect = lower value): 0.987; normalized growth (locus YLR039C, strain RIC1, stronger effect = lower value): 0.965; normalized growth (locus YLR058C, strain SHM2 (second series), stronger effect = lower value): 1.01; normalized growth (locus YLR085C, strain ARP6, stronger effect = lower value): 1.14; normalized growth (locus YLR262C, strain YPT6, stronger effect = lower value): 0.844; normalized growth (locus YML094W, strain GIM5, stronger effect = lower value): 1.01; normalized growth (locus YMR219W, strain ESC1, stronger effect = lower value): 1; normalized growth (locus YMR263W, strain SAP30, stronger effect = lower value): 1.02; normalized growth (locus YNL153C, strain GIM3, stronger effect = lower value): 0.998; normalized growth (locus YNL298W, strain CLA4 (second series), stronger effect = lower value): 1.01; normalized growth (locus YNL322C, strain KRE1, stronger effect = lower value): 1; normalized growth (locus YNR030W, strain Alg12, stronger effect = lower value): 1.01; normalized growth (locus YPL055C, strain LGE1, stronger effect = lower value): 1.02; normalized growth (locus YPL241C, strain CIN2, stronger effect = lower value): 1; normalized growth (locus YPR135W, strain CTF4, stronger effect = lower value): 0.956

Which normalized growth (locus YAR019C, strain CDC15, stronger effect = lower value) does the source give for Cc1ccc(S(=O)(=O)n2c(Sc3ccc([N+](=O)[O-])cc3[N+](=O)[O-])nc3cc(C)ccc32)cc1 here?
Its normalized growth is 0.996.

And the normalized growth (locus YBL105C, strain PKC1, stronger effect = lower value)?
The normalized growth was 0.972.

And the normalized growth (locus YBR135W, strain CKS1, stronger effect = lower value)?
The normalized growth was 0.983.

And the normalized growth (locus YBR136W, strain MEC1, stronger effect = lower value)?
Its normalized growth is 0.986.

And the normalized growth (locus YBR160W, strain CDC28, stronger effect = lower value)?
Its normalized growth is 0.986.

And the normalized growth (locus YDL017W, strain CDC7, stronger effect = lower value)?
Its normalized growth is 0.986.

And the normalized growth (locus YDL028C, strain MPS1, stronger effect = lower value)?
Its normalized growth is 0.992.

And the normalized growth [1]?
The normalized growth was 0.989.

And the normalized growth (locus YDL108W, strain KIN28, stronger effect = lower value)?
The normalized growth was 0.987.

What about the normalized growth (locus YDL132W, strain cdc53, stronger effect = lower value) of the same molecule?
The normalized growth was 0.989.

And the normalized growth (locus YDL214C, strain PRR2, stronger effect = lower value)?
The normalized growth was 0.947.

And the normalized growth (locus YDR052C, strain DBF4, stronger effect = lower value)?
Its normalized growth is 0.987.

What about the normalized growth (locus YDR054C, strain cdc34, stronger effect = lower value) of the same molecule?
Its normalized growth is 0.986.

What about the normalized growth (locus YDR226W, strain ADK1, stronger effect = lower value) of the same molecule?
Its normalized growth is 0.987.

What about the normalized growth (locus YDR477W, strain SNF1, stronger effect = lower value) of the same molecule?
Its normalized growth is 0.968.

What about the normalized growth (locus YER123W, strain YCK3, stronger effect = lower value) of the same molecule?
The normalized growth was 0.92.

And the normalized growth (locus YER133W, strain GLC7, stronger effect = lower value)?
Its normalized growth is 0.945.

And the normalized growth (locus YFL009W, strain cdc4, stronger effect = lower value)?
The normalized growth was 0.989.

And the normalized growth (locus YFL029C, strain CAK1, stronger effect = lower value)?
Its normalized growth is 0.988.

What about the normalized growth (locus YFR003C, strain YPI1, stronger effect = lower value) of the same molecule?
Its normalized growth is 0.986.

And the normalized growth (locus YFR019W, strain FAB1, stronger effect = lower value)?
Its normalized growth is 0.961.

And the normalized growth (locus YFR028C, strain CDC14, stronger effect = lower value)?
The normalized growth was 0.99.

What about the normalized growth (locus YGR040W, strain KSS1, stronger effect = lower value) of the same molecule?
The normalized growth was 0.97.

And the normalized growth (locus YGR052W, strain FMP48, stronger effect = lower value)?
The normalized growth was 0.966.

What about the normalized growth (locus YGR092W, strain DBF2, stronger effect = lower value) of the same molecule?
The normalized growth was 0.86.

And the normalized growth [2]?
The normalized growth was 0.839 (active).

And the normalized growth (locus YHR079C, strain IRE1, stronger effect = lower value)?
Its normalized growth is 0.884.

What about the normalized growth (locus YHR082C, strain KSP1, stronger effect = lower value) of the same molecule?
The normalized growth was 1.04.

What about the normalized growth (locus YHR205W, strain SCH9, stronger effect = lower value) of the same molecule?
Its normalized growth is 0.868.

And the normalized growth (locus YIL147C, strain SLN1, stronger effect = lower value)?
The normalized growth was 0.99.

And the normalized growth (locus YJL095W, strain BCK1, stronger effect = lower value)?
Its normalized growth is 0.879.

What about the normalized growth (locus YJL128C, strain PBS2, stronger effect = lower value) of the same molecule?
Its normalized growth is 0.939.

And the normalized growth (locus YJL157C, strain FAR1, stronger effect = lower value)?
The normalized growth was 0.936.

And the normalized growth (locus YJR016C, strain ILV3, stronger effect = lower value)?
The normalized growth was 0.986.

What about the normalized growth (locus YJR066W, strain TOR1 (second series), stronger effect = lower value) of the same molecule?
Its normalized growth is 0.898.

What about the normalized growth (locus YJR066W, strain TOR1, stronger effect = lower value) of the same molecule?
The normalized growth was 1.

And the normalized growth (locus YKL048C, strain ELM1, stronger effect = lower value)?
Its normalized growth is 0.947.

And the normalized growth (locus YKL067W, strain YNK1, stronger effect = lower value)?
Its normalized growth is 0.935.

What about the normalized growth (locus YKL101W, strain HSL1, stronger effect = lower value) of the same molecule?
Its normalized growth is 0.917.

What about the normalized growth (locus YKL193C, strain SDS22, stronger effect = lower value) of the same molecule?
The normalized growth was 0.996.

And the normalized growth (locus YKL203C, strain TOR2, stronger effect = lower value)?
Its normalized growth is 1.

And the normalized growth (locus YLR113W, strain HOG1, stronger effect = lower value)?
The normalized growth was 0.748 (active).

What about the normalized growth (locus YLR133W, strain CKI1, stronger effect = lower value) of the same molecule?
Its normalized growth is 0.932.

What about the normalized growth (locus YLR403W, strain SFP1, stronger effect = lower value) of the same molecule?
The normalized growth was 0.917.

What about the normalized growth (locus YML070W, strain DAK1, stronger effect = lower value) of the same molecule?
Its normalized growth is 0.926.

And the normalized growth (locus YMR001C, strain CDC5, stronger effect = lower value)?
The normalized growth was 0.987.

And the normalized growth (locus YMR205C, strain PFK2 (second series), stronger effect = lower value)?
The normalized growth was 0.947.

What about the normalized growth (locus YMR277W, strain FCP1, stronger effect = lower value) of the same molecule?
Its normalized growth is 0.988.

And the normalized growth (locus YNL006W, strain LST8, stronger effect = lower value)?
Its normalized growth is 0.971.

And the normalized growth (locus YNL020C, strain ARK1, stronger effect = lower value)?
The normalized growth was 0.898.

What about the normalized growth (locus YNL161W, strain CBK1, stronger effect = lower value) of the same molecule?
The normalized growth was 0.968.

What about the normalized growth (locus YNL183C, strain NPR1, stronger effect = lower value) of the same molecule?
Its normalized growth is 0.958.

And the normalized growth (locus YNL207W, strain RIO2, stronger effect = lower value)?
Its normalized growth is 0.984.

And the normalized growth (locus YNL222W, strain SSU72, stronger effect = lower value)?
Its normalized growth is 0.975.

And the normalized growth (locus YNL307C, strain MCK1 (second series), stronger effect = lower value)?
The normalized growth was 0.901.

And the normalized growth (locus YOL078W, strain AVO1, stronger effect = lower value)?
Its normalized growth is 0.987.

And the normalized growth (locus YOL136C, strain PFK27, stronger effect = lower value)?
The normalized growth was 0.919.

What about the normalized growth (locus YOR061W, strain CKA2, stronger effect = lower value) of the same molecule?
The normalized growth was 0.873.

What about the normalized growth (locus YOR119C, strain RIO1, stronger effect = lower value) of the same molecule?
The normalized growth was 1.03.

And the normalized growth (locus YOR231W, strain MKK1, stronger effect = lower value)?
Its normalized growth is 0.887.

What about the normalized growth (locus YOR329C, strain SCD5, stronger effect = lower value) of the same molecule?
Its normalized growth is 0.968.

And the normalized growth (locus YPL031C, strain PHO85, stronger effect = lower value)?
The normalized growth was 0.951.

What about the normalized growth (locus YPL153C, strain RAD53, stronger effect = lower value) of the same molecule?
Its normalized growth is 0.964.

What about the normalized growth (locus YPL204W, strain HRR25, stronger effect = lower value) of the same molecule?
Its normalized growth is 0.931.

What about the normalized growth (locus YPL209C, strain IPL1, stronger effect = lower value) of the same molecule?
Its normalized growth is 0.971.

What about the normalized growth (locus YPL256C, strain CLN2, stronger effect = lower value) of the same molecule?
Its normalized growth is 0.862.

What about the normalized growth (locus YPR025C, strain CCL1, stronger effect = lower value) of the same molecule?
Its normalized growth is 0.988.

And the normalized growth (locus YPR106W, strain ISR1, stronger effect = lower value)?
The normalized growth was 0.989.

What about the normalized growth (locus YPR111W, strain DBF20, stronger effect = lower value) of the same molecule?
Its normalized growth is 0.966.

What about the normalized growth (strain NNK1, stronger effect = lower value) of the same molecule?
Its normalized growth is 0.982.

And the normalized growth (strain TSCII, stronger effect = lower value)?
Its normalized growth is 0.986.
